Among the data in PubChem BioAssay are composite z-score and z-score values, retold here.

Several values for one entry are separate records, joined by “and”; a condition that tells them apart may be missing. Equal entries are not always repeated. Activity calls are given as the source filed them.

In assay [1] the test system is Plasmodium falciparum Sir2 (PF13_0152, Sir2A). Kind of assay: pfSir2 binders on small-molecule microarrays, primary screen, biochemical, small-molecule microarray, 635 nm fluorescence (AID 1098).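 Note: score merges spot fluorescence intensity with its signal-to-noise ratio.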 The conditions noted are these: small-molecule microarray binding, fluorescence 635 nm; higher = more signal.
The nature of assay [2]: small-molecule microarray binders of probe aDKK1, primary screen, biochemical, biotinylated probe, 635/667 nm fluorescence (AID 1099).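 Note: score merges 667nm spot fluorescence with signal to noise across triplicate slides.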 The conditions noted are these: higher = more signal.
The nature of assay [3]: small-molecule microarray binders of probe aCHRDL2, primary screen, biochemical, biotinylated probe, 635/667 nm fluorescence (AID 1100). As to conditions: higher = more signal.
A short description of assay [4]: splicing luciferase reporter signal modulators, primary screen, spliceosome inhibition project, cell-based, HEK293, splice +/- reporter (AID 1101).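 Note: HEK293 cells carrying a splicing-competent luciferase reporter gene; test concentration not given here.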 The conditions noted are these: luminescence, 24 h, higher = more signal, called active from +8 up or from −8 down.
In assay [5] the target is Fibroblast growth factor 10 (Homo sapiens) (UniProt O15520). As to the kind of experiment: FGF10 binders on small-molecule microarrays, primary screen, biochemical, small-molecule microarray, 635 nm fluorescence (AID 1102). As to conditions: FGF10 binding, fluorescence 635 nm, higher = more signal.
Assay [6] has as its system glycogen synthase kinase-3 (GSK3A per assay name; protocol says GSK3B). Kind of assay: GSK3 binders on small-molecule microarrays, primary screen, biochemical, small-molecule microarray, 635 nm fluorescence, GSK3A (AID 1103). Note: the record names both GSK3A and GSK3B. As to conditions: small-molecule microarray binding, fluorescence 635 nm; higher = more signal.
Assay [7] deals with Epidermal growth factor receptor (Homo sapiens) (UniProt P00533). As to the kind of experiment: EGFR binders on small-molecule microarrays, primary screen, biochemical, small-molecule microarray, 635 nm fluorescence (AID 1104).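 Note: score merges 667 nm emission intensity with spot signal to noise over triplicate slides.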 As to conditions: EGFR binding, higher = more signal.
Assay [8] concerns the target Follistatin-related protein 3 (Homo sapiens) (UniProt O95633). As to the kind of experiment: FSTL3 binders on small-molecule microarrays, primary screen, biochemical, small-molecule microarray, 635 nm fluorescence (AID 1105).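 Note: score merges emission near 667 nm and signal to noise per printed spot across three slides.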 As to conditions: FSTL3 binding, higher = more signal.
For assay [9], the target named is Dickkopf-related protein 1 (Homo sapiens) (UniProt O94907). Kind of assay: DKK1 binders on small-molecule microarrays, primary screen, biochemical, small-molecule microarray, 635 nm fluorescence scan (AID 1106).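 Note: score merges emission near 667 nm with signal to noise over three replicate slides.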 As to conditions: DKK1 binding, higher = more signal.
The subject of assay [10] is Inhibin beta A chain (activin A). Kind of assay: INHBA (activin A) binders on microarrays, primary screen, biochemical, small-molecule microarray, 635 nm fluorescence scan (AID 1107).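 Note: mouse activin A protein probed at 4.33 µg/mL on printed slides; score merges bound-protein fluorescence near 667 nm with spot signal-to-noise.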 As to conditions: small-molecule microarray binding, higher = more signal.
Assay [11] has as its system Human papillomavirus type 1a protein E7 (residues 44-93). Kind of assay: HPV1a E7 fragment binders on microarrays, primary screen, biochemical, small-molecule microarray, residues 44-93, 635 nm fluorescence (AID 1108).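 Note: E7 fragment applied at 1 µg/mL in TBST for 1 h at 4 C; score combines spot fluorescence with its signal to noise ratio.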 As to conditions: small-molecule microarray binding, fluorescence 635 nm; higher = more signal.
The nature of assay [12]: modulators of HCV replicon luciferase signal, primary screen, HCV replication inhibitor project, Huh7 cells, luciferase reporter (AID 1109).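 Note: huh7 hepatoma cells harbouring a luciferase neomycin HCV replicon reporter; luciferase luminescence as measure of HCV replicon replication; test concentration not given here.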 As to conditions: 48 h, higher = more signal.
In assay [13] the target is Left-right determination factor 2 (Homo sapiens) (UniProt O00292). Kind of assay: LEFTY2 binders on small-molecule microarrays, primary screen, biochemical, small-molecule microarray, 635 nm fluorescence scan (AID 1110). The conditions noted are these: LEFTY2 binding, higher = more signal.
Assay [14] has as its target Calmodulin-1 (Homo sapiens) (UniProt P0DP23). As to the kind of experiment: CALM1 binders on microarrays, EGTA buffer, profiling panel, biochemical, small-molecule microarray, Cy5-labelled CALM1 (AID 1111).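 Note: labelled calmodulin applied in Tris saline Tween buffer holding calcium plus EGTA and DTT.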 The conditions noted are these: Cy5-CALM1 binding fluorescence, higher = more signal.
Assay [15] has the same target. Kind of assay: calcium-bound CALM1 binders on microarrays, profiling panel, artefact control for SMM control-protein annotation, biochemical, small-molecule microarray, Cy5-labelled CALM1, plus calcium (AID 1112).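 Note: score merges spot fluorescence with signal to noise from triplicate slides.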 The conditions noted are these: Cy5-CALM1 binding fluorescence, higher = more signal.
Assay [16] in a line: small-molecule microarray binders of probe aWnt5a, primary screen, biochemical, biotinylated probe, 635/667 nm fluorescence (AID 1113).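 Note: score merges 667 nm fluorescence intensity with signal-to-noise per printed feature.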 The conditions noted are these: higher = more signal.
Assay [17] is described as follows: small-molecule microarray binders of probe aShh, primary screen, biochemical, biotinylated probe, 635/667 nm fluorescence (AID 1114).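 Note: probe is biotin-labelled aShh protein from a stem cell growth factor screen; measures binding of labelled protein to compounds printed on the slide; score merges feature fluorescence at 667 nm with signal-to-noise.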 As to conditions: higher = more signal.
The nature of assay [18]: small-molecule microarray binders of probe aNog, primary screen, biochemical, biotinylated probe, 635/667 nm fluorescence (AID 1115).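 Note: probe is biotinylated aNog protein used at 0.15 µg/mL for 1 h at 4 C; z-score combines 667 nm fluorescence of each spot with its signal to noise.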 As to conditions: higher = more signal.
In assay [19] the target is Torsin-1A-interacting protein 1 (Homo sapiens) (UniProt Q5JTV8). As to the kind of experiment: LAP1 binders from COS7 cell lysate, primary screen, small-molecule microarray, 635/667 nm fluorescence (AID 1116). As to conditions: COS7-hLAP1 lysate binding, 635 nm fluorescence, higher = more signal.
Assay [20] has as its target Alpha-bungarotoxin (Bungarus multicinctus) (UniProt P60615). Kind of assay: alpha-bungarotoxin binders on microarray, profiling panel, artefact control for SMM control protein annotation, biochemical, small-molecule microarray, Alexa647 label, 635/667 nm fluorescence (AID 1117). As to conditions: alpha-BTX-A647 binding fluorescence, higher = more signal.

Alpha-bungarotoxin (Bungarus multicinctus), sequence (P60615 whole entry, looked up): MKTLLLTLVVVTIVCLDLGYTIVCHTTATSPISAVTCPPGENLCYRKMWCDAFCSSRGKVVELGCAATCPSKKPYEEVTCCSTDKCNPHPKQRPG
Dickkopf-related protein 1 (Homo sapiens), sequence (O94907 whole entry, looked up): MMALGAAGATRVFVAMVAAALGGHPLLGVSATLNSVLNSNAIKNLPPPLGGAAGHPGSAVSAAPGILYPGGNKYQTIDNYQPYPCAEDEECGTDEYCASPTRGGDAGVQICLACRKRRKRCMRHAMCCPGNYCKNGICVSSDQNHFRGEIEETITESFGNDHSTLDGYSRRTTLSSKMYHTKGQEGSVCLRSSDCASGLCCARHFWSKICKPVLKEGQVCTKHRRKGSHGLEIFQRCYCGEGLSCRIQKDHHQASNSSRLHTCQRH
Torsin-1A-interacting protein 1 (Homo sapiens), sequence (Q5JTV8 whole entry, looked up): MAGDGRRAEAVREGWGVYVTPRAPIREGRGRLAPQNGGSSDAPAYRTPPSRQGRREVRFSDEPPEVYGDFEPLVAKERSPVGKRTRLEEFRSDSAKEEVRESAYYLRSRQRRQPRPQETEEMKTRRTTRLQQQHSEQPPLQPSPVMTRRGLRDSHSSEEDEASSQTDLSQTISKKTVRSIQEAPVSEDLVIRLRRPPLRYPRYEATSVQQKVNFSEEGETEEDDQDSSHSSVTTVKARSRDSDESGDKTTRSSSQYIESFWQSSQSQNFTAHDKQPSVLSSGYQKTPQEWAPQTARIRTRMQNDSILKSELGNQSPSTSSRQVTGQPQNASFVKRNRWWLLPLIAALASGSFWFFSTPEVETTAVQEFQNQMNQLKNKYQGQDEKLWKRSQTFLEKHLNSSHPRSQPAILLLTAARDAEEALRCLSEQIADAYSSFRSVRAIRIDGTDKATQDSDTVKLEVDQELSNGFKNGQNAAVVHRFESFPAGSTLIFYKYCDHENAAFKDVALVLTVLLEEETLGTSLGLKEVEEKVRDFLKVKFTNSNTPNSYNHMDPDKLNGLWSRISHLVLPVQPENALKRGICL
Follistatin-related protein 3 (Homo sapiens), sequence (O95633 whole entry, looked up): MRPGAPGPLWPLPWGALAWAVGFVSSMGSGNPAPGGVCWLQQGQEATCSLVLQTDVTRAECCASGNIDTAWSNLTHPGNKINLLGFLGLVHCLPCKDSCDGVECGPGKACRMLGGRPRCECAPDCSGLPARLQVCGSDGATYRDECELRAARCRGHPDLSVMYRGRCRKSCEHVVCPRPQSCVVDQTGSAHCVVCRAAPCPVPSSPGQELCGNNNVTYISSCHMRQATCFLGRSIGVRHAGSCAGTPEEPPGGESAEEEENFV
Epidermal growth factor receptor (Homo sapiens), sequence (P00533 whole entry, looked up): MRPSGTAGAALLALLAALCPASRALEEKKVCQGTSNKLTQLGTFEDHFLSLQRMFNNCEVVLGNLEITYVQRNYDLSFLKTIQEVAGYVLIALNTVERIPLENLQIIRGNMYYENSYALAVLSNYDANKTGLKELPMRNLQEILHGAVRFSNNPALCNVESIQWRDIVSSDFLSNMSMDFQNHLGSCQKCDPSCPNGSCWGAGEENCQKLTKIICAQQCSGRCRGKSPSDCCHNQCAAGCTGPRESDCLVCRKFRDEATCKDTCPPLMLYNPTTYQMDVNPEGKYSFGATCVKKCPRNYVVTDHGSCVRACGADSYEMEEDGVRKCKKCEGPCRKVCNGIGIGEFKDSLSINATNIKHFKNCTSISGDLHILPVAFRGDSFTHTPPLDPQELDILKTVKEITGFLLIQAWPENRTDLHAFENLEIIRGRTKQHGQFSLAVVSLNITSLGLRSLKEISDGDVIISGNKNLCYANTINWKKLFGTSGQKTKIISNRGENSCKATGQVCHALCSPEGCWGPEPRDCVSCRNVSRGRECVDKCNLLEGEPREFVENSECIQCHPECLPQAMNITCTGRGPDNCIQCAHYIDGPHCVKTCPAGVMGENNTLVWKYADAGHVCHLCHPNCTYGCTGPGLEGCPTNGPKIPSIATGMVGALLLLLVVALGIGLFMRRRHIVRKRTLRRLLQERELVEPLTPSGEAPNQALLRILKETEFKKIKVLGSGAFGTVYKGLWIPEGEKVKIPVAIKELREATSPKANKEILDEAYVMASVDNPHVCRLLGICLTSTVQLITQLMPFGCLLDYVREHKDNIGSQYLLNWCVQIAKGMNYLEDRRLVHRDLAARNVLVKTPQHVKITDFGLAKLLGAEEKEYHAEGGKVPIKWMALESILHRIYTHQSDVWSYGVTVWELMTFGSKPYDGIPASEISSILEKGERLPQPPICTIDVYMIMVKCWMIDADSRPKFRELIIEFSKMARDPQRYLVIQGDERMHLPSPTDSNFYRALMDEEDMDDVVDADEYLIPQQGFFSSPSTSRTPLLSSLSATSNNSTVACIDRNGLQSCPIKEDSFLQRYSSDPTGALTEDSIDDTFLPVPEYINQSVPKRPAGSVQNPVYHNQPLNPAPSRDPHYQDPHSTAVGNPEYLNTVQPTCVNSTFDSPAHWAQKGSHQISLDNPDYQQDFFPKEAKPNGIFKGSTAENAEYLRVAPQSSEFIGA
Left-right determination factor 2 (Homo sapiens), sequence (O00292 whole entry, looked up): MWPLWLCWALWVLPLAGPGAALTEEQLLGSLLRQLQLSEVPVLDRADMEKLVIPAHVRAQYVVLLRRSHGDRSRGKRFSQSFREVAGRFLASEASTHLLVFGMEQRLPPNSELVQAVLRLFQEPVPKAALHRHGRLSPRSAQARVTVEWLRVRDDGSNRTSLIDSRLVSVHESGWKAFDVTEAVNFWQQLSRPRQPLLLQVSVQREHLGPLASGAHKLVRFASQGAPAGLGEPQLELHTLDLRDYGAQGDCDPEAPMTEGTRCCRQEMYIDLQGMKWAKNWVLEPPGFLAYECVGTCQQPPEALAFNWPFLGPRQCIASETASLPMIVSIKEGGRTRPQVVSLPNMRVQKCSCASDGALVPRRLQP
Fibroblast growth factor 10 (Homo sapiens), sequence (O15520 whole entry, looked up): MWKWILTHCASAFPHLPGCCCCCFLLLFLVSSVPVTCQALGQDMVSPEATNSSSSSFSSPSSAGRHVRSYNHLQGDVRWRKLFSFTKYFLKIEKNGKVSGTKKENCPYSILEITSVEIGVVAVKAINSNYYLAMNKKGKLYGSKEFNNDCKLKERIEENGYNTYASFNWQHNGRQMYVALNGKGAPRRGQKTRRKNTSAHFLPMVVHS

On to `CO[C@@H]1C=CCC(=O)N2CCC[C@H]2C(=O)OC[C@H](C)C(=O)OC[C@H]1C`, for which the composite z-score was 0.517 in assay [1]; -0.33 in assay [2]; -0.966 in assay [3]; 0.243 in assay [5]; 0.396 in [6]; 0.612 in [7]. Further, the composite z-score was 0.875 in assay [8]; 1.26 in assay [9]; 0.358 in assay [10]; 0.172 in [11]; 0.96 in assay [13]; -0.594 in assay [14]. Further, the composite z-score is -1.16 in assay [15]; -0.202 in assay [16]; -0.352 in [17]; -0.216 in [18]; 0.568 in assay [19]; -0.0037 in assay [20]. Also, the z-score in assay [4] was -0.25 (inactive); in [12] it was 0.182.
Regarding `CN1C(=O)C2CC=C([C@H]3Oc4ccccc4S(=O)(=O)N4CCC[C@@H]34)CC2C1=O` (stereo not given in full), the composite z-score is 0.149 and 0.302 in [1]; -0.226 and -0.273 in assay [2]; -0.344 and -0.424 in [3]; -0.575 and -0.066 in [5]; -0.913 and -0.794 in assay [6]; -0.297 and -0.148 in [7]. The composite z-score in [8] was -0.837 and -0.641; in assay [9], 0.0379 and 0.305; in assay [10] it was 0.315 and 0.808; in assay [11], -1.21 and -1.99; in assay [13] it was -0.356 and 0.11; in assay [14], -0.931 and -0.686. Also, the composite z-score was -0.803 and -0.798 in assay [15]; -0.1 and -0.0125 in [16]; -0.0553 and -0.0146 in assay [17]; -0.172 and -0.324 in assay [18]; 0.0203 and 0.0568 in [19]; 0.0847 and -0.814 in [20]. The z-score was 0.776 (inactive) and 0.117 (inactive) in assay [4]; -0.539 and -0.95 in assay [12].
As for `COC(=O)[C@@]1(Cc2ccccc2)[C@H]2c3cc(C(=O)N(C)C)n(Cc4ccc(C)c(F)c4F)c3C[C@H]2CN1C(=O)c1ccccc1`, the composite z-score is 1.07 and 0.37 in [1]; 1.39 and 0.861 in assay [2]; 1.31 and 1.05 in assay [3]; 0.365 and 1.01 in assay [5]; 0.22 and 1.32 in [6]; -0.542 and 0.652 in [7]. For the same compound, the composite z-score in [8] is -0.0958 and 1.42; in [9] it was -1.07 and 0.472; in [10], 0.885 and 1.09; in assay [11], 1.41 and 1.38; in assay [13] it was -0.301 and 0.288; in [14], 1.46 and 2.22. Moreover, the composite z-score is 0.818 and 1.11 in assay [15]; 0.208 and 0.822 in assay [16]; 1.91 and -0.279 in assay [17]; 0.782 and 0.365 in [18]; 2.24 and 0.536 in [19]; 0.226 and 1.1 in assay [20]. Also, the z-score was -2.38 (inactive) and -2.61 (inactive) in assay [4]; -3.76 and -2.08 in assay [12].
`C=C(C)C(=O)OC[C@@H]1CN2[C@@H](CC[C@@H](C)[C@@H]2c2ccc(Br)cc2)C(=O)O1`: the composite z-score in [1] was 0.913; in assay [2], -0.199; in [3], -0.374; in assay [5], 0.634; in assay [6], 0.399; in assay [7] it was 0.263. Further, the composite z-score in assay [8] was 1.08; in assay [9], 0.872; in assay [10] it was 0.984; in assay [11], 0.854; in [13] it was 0.891; in [14], -0.265. In addition, the composite z-score in [15] was -0.157; in assay [16] it was -0.109; in [17], 0.0684; in assay [18] it was -0.259; in [19], 0.183; in assay [20] it was 0.548. Besides, the z-score was -0.46 (inactive) in assay [4] and 0.867 in [12].
For the compound `C=CCN(C(=O)C1N(CCCCCCO)C(=O)C2C(C(=O)O)C3C=CC21O3)C(C)(C)C` (stereo not given), the composite z-score is 2.09 and 0.74 in assay [1]; -0.164 and -0.432 in assay [2]; 0.991 and 1.09 in assay [3]; -2.17 and -2.31 in [5]; -1.18 and -1.05 in assay [6]; -2.13 and -1.6 in assay [7]. The composite z-score in assay [8] is -2.45 and -1.52; in assay [9], -3.24 and -3.14; in assay [10], -3.68 and -2.77; in assay [11], -1.46 and -0.783; in assay [13], -3.98 and -3.63; in assay [14] it was -0.332 and -0.397. In addition, the composite z-score was 0.915 and 0.825 in [15]; -0.348 and -0.364 in assay [16]; -0.221 and -0.123 in assay [17]; -0.176 and 0.338 in assay [18]; -1.85 and -0.489 in [19]; -1.42 and -1.95 in assay [20]. Besides, the z-score in assay [4] was 0.717 (inactive) and 1.5 (inactive); in assay [12] it was 0.31 and -0.387.
Consider `C=CCN(CCCC)C(=O)C(c1cccs1)N(C(=O)/C=C\C(=O)O)c1ccc(CCO)cc1` (stereo not given), for which the composite z-score in assay [1] was -0.292 and 0.315; in [2], 0.219 and -0.11; in assay [3], 0.864 and 1.06; in assay [5] it was -1.34 and -1.59; in assay [6], -1.58 and -1.35; in assay [7], -1.11 and -2.45. Besides, the composite z-score was -0.963 and -2.14 in assay [8]; -1.99 and -4.28 in assay [9]; -1.22 and -1.99 in assay [10]; -0.541 and -0.68 in assay [11]; -2.24 and -2.46 in assay [13]; -0.324 and -0.724 in [14]. For the same compound, the composite z-score in assay [15] was 0.423 and 0.395; in assay [16], -0.13 and -0.262; in assay [17], -0.0904 and -0.276; in assay [18] it was -0.0621 and -0.0827; in assay [19], 1.13 and -0.803; in assay [20] it was 0.749 and -2.47. Further, the z-score in assay [4] was 0.243 (inactive) and -0.284 (inactive); in assay [12], -1.03 and 0.741.
